We go through 107 compounds from PubChem BioAssay AID1745856 (National Center for Advancing Translational Sciences (NCATS), 2022).

Structures are written as SMILES. Among all 120,000 compounds or so, about 270 (0.23%) were called active. Another 5% or so got no clear call; they are omitted. This excerpt belongs to a sample that is enriched for actives. A number with no mark means an inactive call. Calls follow the shape of the full dose curve.
% is scaled to controls: 0 for no effect and ±100 for the full control effect; potency is read from the fitted curve at half-maximal effect.

The assay is described as follows: Primary qHTS Assay for Foot and Mouth Disease Virus Antivirals against NCGC Sytravon and CBC Compound Libraries: Firefly Luciferase Signal. Also: nearly all actives have a fitted effect of over 60% in size. The settings on record: FMDV antiviral cell assay; series mostly up to 57.5 µM; activity change, negative = inhibition: at the top concentration. For orientation: Quantitative high-throughput screening tests each substance at several concentrations.
For `Cc1cc(=O)n2c3ccccc3n(CC(O)CNc3ccc(Cl)cc3)c2c1C#N` (configuration not stated), the “activity change, negative = inhibition” value was -3.73%. The same measure, in the same setting: the same measure for `CCC(C)n1cc(/C=C2\NC(=O)N(CC)C2=O)c2ccccc21` (configuration not stated): -13.7%; for `CCS(=O)(=O)N1CCc2cc(C(=O)CSc3ccc(Cl)cc3)ccc21`: -47.5%. Still for that read-out and setting: the same measure for `COc1ccc(NC(=O)CSCc2cc(=O)n3cc(C)ccc3n2)cc1Cl`: -10.7%; for `COc1ccc2c(C)c(CC(=O)N3CCN(c4ccccn4)CC3)c(=O)oc2c1OC`: -12.5%.

Turning to `CCCNC(=O)NCc1nc(-c2ccc(OC)cc2)oc1C`, the “activity change, negative = inhibition” value was 79.5%. The same measure, in the same setting: the result for `CC(C)(C)c1ccc(-c2nnc(-c3ccc(Br)o3)o2)cc1` reads 227%; that for `Cc1occc1-c1nnc(SCC(=O)N2c3ccccc3CC2C)o1` (configuration not stated), 5.98%.

Regarding `CC(Cn1cccn1)NC(=O)c1cc(Cl)c2c(c1)OCO2` (configuration not stated), the “activity change, negative = inhibition” value was 0%. Still for that read-out and setting: the same measure for `COc1ccc(NC(C)=O)cc1S(=O)(=O)NC(c1ccc(F)cc1)c1cccs1` (configuration not stated): -11.3%.

On to `CCOc1ccc(N(Cc2ccccc2)C(=O)c2nc(S(C)(=O)=O)ncc2Cl)cc1`, for which the Potency was 22.4 µM (active). With `Cc1cccc(N(C)C(=O)Cn2nc(Cc3cccnc3)c3ccccc3c2=O)c1`, the “activity change, negative = inhibition” value is -0.531%. Same read-out and setting: the same measure for `COc1cc(NC(=O)Cn2c3c(c(=O)n2-c2ccccc2)Cc2cc(Cl)ccc2O3)cc(OC)c1`: 81.6%. With `CCCS(=O)(=O)c1ncc(Cl)c(C(=O)Nc2scc(-c3ccccc3)c2C(=O)OCC)n1`, the “activity change, negative = inhibition” value is 12.2%. On the same count and under the same terms, the same measure for `O=C(NCc1coc(-c2cccs2)n1)c1ccc(C(F)(F)F)cc1`: 39.9%. Same read-out and setting: the same measure for `Cc1ccc(-c2cc(C(=O)N3CCCCCC3)c3ccccc3n2)o1`: 31.5%; for `Cc1cnc(NC(=O)c2nc(C)n(-c3ccc(F)cc3)n2)s1`: 180%. The same measure, in the same setting: the result for `COc1nc2ccccc2nc1N1CCC(C(=O)Nc2ccccc2F)CC1` reads 1.54%; that for `Cc1oc(C)c(C(=O)Nc2ccccc2O)c1C`, 0%. With `C(=N\N=C(c1ccccc1)c1ccccc1)/c1c[nH]c2ccccc12`, the “activity change, negative = inhibition” value is 0%. For the compound `CCOC(=O)C1=C(C)NC(=O)NC1c1ccc(C(=O)OC)cc1` (configuration not stated), the “activity change, negative = inhibition” value is 48.5%. Take `COc1ccccc1-c1nc(C#N)c(NCc2ccccc2)o1`: the “activity change, negative = inhibition” value was 0%. On the same count and under the same terms, the result for `COc1ccc(NC(=O)COC(=O)c2nn(C)c(=O)c3ccccc23)cc1Cl` reads 8.49%; that for `COCCCNC(=O)Cc1c(C)c2ccc(OC(C)=O)c(OC(C)=O)c2oc1=O`, 36%; that for `Cc1ccsc1CNC(=O)CCc1ccc(F)c(F)c1`, 58.8%. Still for that read-out and setting: the result for `Cc1nc(-c2ccc(F)cc2)sc1C(=O)N[C@H](C(=O)O)C(C)C` reads 23.3%; that for `Cc1cc(C(F)(F)F)nn1Cc1nc2c3c4c(sc3ncn2n1)CCC4`, -9.93%; that for `COc1cc(NC(=O)C2CCCN2C(=O)C23CC4CC(CC(C4)C2)C3)c(OC)cc1Cl` (configuration not stated), -13.5%. As to `CCCCCNC(=O)CCc1c[nH]c2ccccc12`, the “activity change, negative = inhibition” value was 1.13%. On the same count and under the same terms, the same measure for `Cc1nc(NC(=O)C(C)Sc2nnc(-c3ccccc3F)n2CC(C)C)sc1C` (configuration not stated): -18%; for `CCOc1ccc2c(c1)cc(C(=O)Nc1cc(OC)ccc1OC)n2C`: 6.52%. For `Cc1nc2ccc(C)c(C)c2s1`, the “activity change, negative = inhibition” value is 1.16%. Take `Cn1nc(C(=O)NCCc2ccc(F)cc2)c2ccccc2c1=O`: the “activity change, negative = inhibition” value is 115%.

For the compound `CCCn1c(NC(=O)c2oc3ccc(OC)cc3c2C)nc2ccccc21`, the “activity change, negative = inhibition” value is 6.06%. Turning to `Cc1cc(SCC(=O)NC(=O)NCC(C)C)nc2ccccc12`, the “activity change, negative = inhibition” value was 18.6%. Same read-out and setting: the same measure for `CC(NC(=O)Cn1nnn(-c2ccccc2)c1=O)c1ccccc1` (configuration not stated): -1.05%. On the same count and under the same terms, the same measure for `C[C@H](NC(=O)C(c1ccccc1)c1ccccc1)C(=O)O`: 12.3%; for `O=S(=O)(c1ccc(Sc2nnnn2C2CCCC2)nc1)N1CCOCC1`: -10.7%.

For the compound `FC(F)(F)c1cnc(Sc2nnc(C3CC3)n2-c2ccccc2)c(Cl)c1`, the “activity change, negative = inhibition” value is -10.1%. Same read-out and setting: the same measure for `CC(C)C(C#CC(O)(c1ccccc1)c1ccccc1)N(C)C` (configuration not stated): 0.778%; for `O=C(CC12CC3CC(CC(C3)C1)C2)OCC(=O)c1ccc2c(c1)OCO2`: 0%; for `O=C(Nc1ncn(Cc2ccc(Cl)cc2)n1)c1ccn(COc2ccc(F)cc2F)n1`: -5.05%. Still for that read-out and setting: the same measure for `Cc1ccc(-c2nc(CC(=O)NCc3ccc(Cl)cc3)cs2)o1`: 11%. Still for that read-out and setting: the same measure for `CC1CCC(=NNC(=S)NC2CCCCC2)CC1` (configuration not stated): 37.9%. As to `Cc1nc2cc(NC(C)C(=O)Nc3cccc(Cl)c3Cl)ccc2o1` (configuration not stated), the “activity change, negative = inhibition” value is 22%. Still for that read-out and setting: the same measure for `CC(=O)N1CCN(C(=O)CCC(=O)N2CCC(c3noc4cc(F)ccc34)CC2)CC1`: 5.39%; for `COc1ccc(C=O)cc1OCc1c(F)cccc1Cl`: 7.96%; for `Cc1ccc2c(Cl)cc(Cl)c(OCC(=O)N3CCCCCC3)c2n1`: -7.4%. Turning to `COc1ccccc1Nc1cc(C(=O)NCCCN(C)C2CCCCC2)c2ccccc2n1`, the Potency was 28.2 µM (active).

Take `COc1cccc(CNC(=O)COC(=O)c2c(F)cccc2F)c1`: the “activity change, negative = inhibition” value was 18.7%. Same read-out and setting: the result for `COCCn1c(-n2nc(C)cc2C)nc2c1c(=O)n(Cc1ccccc1F)c(=O)n2C` reads -7.87%. Same read-out and setting: the result for `O=C(OCc1ccc(Cl)cc1Cl)c1c(F)cccc1F` reads 29.2%; that for `COc1ccc(Nc2cc(C(=O)NCCCN(C)c3ccccc3)c3ccccc3n2)c(OC)c1`, -7.92%.

On to `COc1ccc(/C=C2\Oc3cc(OS(=O)(=O)c4ccc(C)cc4)ccc3C2=O)c(OC)c1OC`, for which the “activity change, negative = inhibition” value is 0.175%. As to `CC(=O)N1CCN(c2c([N+](=O)[O-])cnc3ccc(Br)cc23)CC1`, the “activity change, negative = inhibition” value is -9.98%. With `COc1ccc(/C=C2\CCc3ccccc3C2=O)cc1Br`, the “activity change, negative = inhibition” value is 203%. Still for that read-out and setting: the same measure for `C=C(C)C#CC(Cc1ccccc1)NCC1CC1` (configuration not stated): 4.99%; for `CCOc1ccc(N(Cc2ccccc2)C(=O)c2nc(SCC)ncc2Cl)cc1`: 0%; for `Cc1ccccc1C(C)N` (configuration not stated): -5.82%.

As to `COc1ccc(C23CC4CC(CC(C4)C2)C3)cc1C(=O)NC(c1ccccc1)c1ccccc1`, the “activity change, negative = inhibition” value is -0.0842%. The same measure, in the same setting: the same measure for `Nc1nccnc1C(=O)Nc1cccc(NC(=O)c2ccncc2)c1`: 8.94%; for `CCOc1cc(/C=C2\NC(=O)NC2=O)cc(Br)c1OCc1cccc2ccccc12`: 6.16%; for `CCOc1ccc(OCC(=O)NCCc2c[nH]c3ccccc23)cc1`: 19.4%.

For `COc1ccc(-c2nc(CSCC(=O)NC3CCCCCC3)c(C)o2)cc1OC`, the Potency was 14.1 µM (active). Take `COc1ccc(-c2cc(C(=O)NC3CC(C)(C)NC(C)(C)C3)c3ccccc3n2)cc1OC`: the “activity change, negative = inhibition” value is -27.7%. The same measure, in the same setting: the result for `Cc1cc(=O)oc2cc(OCC(=O)Nc3ccc(S(=O)(=O)N4CCOCC4)cc3)ccc12` reads -5.69%; that for `O=c1[nH]c(=O)n(CCc2ccccc2)c2nccc(-c3ccc(Cl)cc3)c12`, -0.9%.

As for `Cc1ccc(-c2cc(-c3ccccc3)c(C#N)c(SCCS(=O)Cc3ccccc3)n2)cc1` (configuration not stated), the “activity change, negative = inhibition” value was -13%. Turning to `Cn1nc(CC(=O)Nc2cccc(Cl)c2)c2ccccc2c1=O`, the Potency is 8.91 µM (active). Regarding `COC(=O)c1cccc(N=Cc2cc(Cl)ccc2O)c1`, the “activity change, negative = inhibition” value was 0%. As to `CCOc1ccccc1-c1nn2c(CN3CCCCC3)nnc2s1`, the “activity change, negative = inhibition” value is -3.75%.

As for `CC1CCN(C(=O)c2cccnc2-c2nc3ccccc3s2)CC1`, the “activity change, negative = inhibition” value is -0.889%.

For the compound `CCCCN(CCCNC(=O)c1cc(Nc2ccccc2OC)nc2ccccc12)c1ccccc1`, the “activity change, negative = inhibition” value was -0.272%. Same read-out and setting: the result for `COc1ccc(C(=O)Nc2c(NCC3CCCCC3)c3ccccc3oc2=O)cc1OC` reads -1.4%. Turning to `N#Cc1ccccc1NC(=O)c1cnc2ccccc2n1`, the “activity change, negative = inhibition” value was 177%.

With `COc1ccccc1NC(=O)c1cc2ccccc2cc1OCC(N)=O`, the “activity change, negative = inhibition” value is 16.9%. Regarding `Fc1ccc(-c2ccc(CNCc3ccccc3)o2)cc1`, the “activity change, negative = inhibition” value is 136%. As to `Cc1cccc(-c2nc3cc(NC(=O)CC(C)C)ccc3o2)c1`, the “activity change, negative = inhibition” value was 120%. `CCCCCNC(=O)N(C)Cc1ccc(C(=O)OC)cc1`: the “activity change, negative = inhibition” value was 21%. Still for that read-out and setting: the result for `COc1ccc2c(C)c(CC(=O)Nc3nnc(C(C)C)s3)c(=O)oc2c1OC` reads 14.8%; that for `COc1cccc(NC(=O)CCCc2nc(C(C)C)no2)c1`, 9.4%. Consider `CC1CCC(NC(=O)c2ccccc2SCC#N)CC1` (configuration not stated), for which the “activity change, negative = inhibition” value was 0%. Take `N#Cc1ccccc1N=Cc1ccc2ccccc2c1`: the “activity change, negative = inhibition” value is 92.7%. Turning to `Cc1ccccc1NC(=O)Cn1cc(C(=O)c2cccs2)c2ccccc21`, the “activity change, negative = inhibition” value was 7.93%.

Take `CCN(CC)C(=O)Oc1ccc2c(C)c(-c3ccccc3)c(=O)oc2c1`: the “activity change, negative = inhibition” value is 0%. The same measure, in the same setting: the result for `Cc1cc(O)c2c(C)c(CC(=O)Nc3nc4ccccc4[nH]3)c(=O)oc2c1` reads 1.93%. On to `Fc1ccc(N=Cc2cccc(Oc3ccccc3)c2)c(F)c1F`, for which the “activity change, negative = inhibition” value was 8.8%. Same read-out and setting: the same measure for `O=C(CCc1nc2ccccc2s1)NC1CCCCCC1`: 115%; for `CCN(CC)c1ccc(NS(=O)(=O)c2cc(-c3cc(C)no3)ccc2C)c(C)c1`: -2.71%. Still for that read-out and setting: the same measure for `Cc1cccc(NC(=O)c2cc3cc(Br)ccc3oc2=O)c1`: 16.6%.

Take `CCC(CC)NC(=O)COC(=O)c1ccc(C)c(C)c1`: the “activity change, negative = inhibition” value was -0.24%. In the case of `CCC(=O)Nc1ccc(C)cc1-c1nnc(SCC(=O)Nc2cc(Cl)ccc2Cl)[nH]c1=O`, the “activity change, negative = inhibition” value was -0.529%. Still for that read-out and setting: the result for `Cc1ccc(CCNC(=O)c2noc(C)c2Cn2nc(C)cc2C)cc1` reads 0.415%. The same measure, in the same setting: the same measure for `O=C(O)c1c(F)c(F)c(F)c(F)c1-c1ccccc1`: -7.11%; for `COc1ccc2c(C)c(CC(=O)NCc3ccccc3Cl)c(=O)oc2c1`: 17.9%; for `Cn1cc2c(C(F)(F)F)cc(=O)n(CCC(=O)O)c2n1`: 6.41%. In the case of `CCSc1ncc(Cl)c(C(=O)Nc2cc(C)ccc2C)n1`, the “activity change, negative = inhibition” value is -12.3%. The same measure, in the same setting: the result for `Cc1ccc(-c2ccc(CCC(=O)O)n2NC(=O)c2ccc(F)cc2)cc1` reads 21.6%; that for `Cc1cc(=O)oc2c(C)c(OCC(=O)NCCc3ccc(S(N)(=O)=O)cc3)ccc12`, -12%. On the same count and under the same terms, the same measure for `COC(=O)CCCn1c(C)cc(C(=O)COC(=O)c2nccnc2N)c1C`: 155%. The same measure, in the same setting: the result for `O=C(c1cccs1)c1cn(CCOc2ccc(Cl)cc2)c2ccccc12` reads 4.11%.

On to `COc1ccc(/C(=N/OC(=O)c2cccc(F)c2)c2nccc3cc(OC)c(OC)cc23)cc1OC`, for which the “activity change, negative = inhibition” value is 13.5%. The same measure, in the same setting: the same measure for `CCOC(=O)c1cc(NCc2c(Cl)cccc2Cl)ccc1N1CCOCC1`: 19.6%. Take `O=C(CSc1nc2ncccc2c(=O)n1-c1ccccc1)NC(=O)NC1CC1`: the “activity change, negative = inhibition” value is -8.22%. As for `CCN(C(=O)CSc1nc(-c2ccccc2Cl)nc2cc(=O)[nH]n12)c1ccccc1`, the “activity change, negative = inhibition” value is 42.8%. `CCN1CCCC1CNC(=O)c1cccc2c(=O)c(C)c(-c3ccccc3)oc12` (configuration not stated): the “activity change, negative = inhibition” value was -14.1%. For `Cc1nn(CC(=O)NC(C)(C)C)c(C)c1S(=O)(=O)N1CCCC(C(=O)N2CCOCC2)C1` (configuration not stated), the “activity change, negative = inhibition” value was -2.97%.
